# According to the supplement of paper PMC8728848:
# This is one part of a sample in which the strongest signals are shown more often than they occur.
# B1: MMR (Homo sapiens), P22897 (protein)
# chain: MRLPLLLVFASVIPGAVLLLDTRQFLIYNEDHKRCVDAVSPSAVQTAACNQDAESQKFRWVSESQIMSVAFKLCLGVPSKTDWVAITLYACDSKSEFQKWECKNDTLLGIKGEDLFFNYGNRQEKNIMLYKGSGLWSRWKIYGTTDNLCSRGYEAMYTLLGNANGATCAFPFKFENKWYADCTSAGRSDGWLWCGTTTDYDTDKLFGYCPLKFEGSESLWNKDPLTSVSYQINSKSALTWHQARKSCQQQNAELLSITEIHEQTYLTGLTSSLTSGLWIGLNSLSFNSGWQWSDRSPFRYLNWLPGSPSAEPGKSCVSLNPGKNAKWENLECVQKLGYICKKGNTTLNSFVIPSESDVPTHCPSQWWPYAGHCYKIHRDEKKIQRDALTTCRKEGGDLTSIHTIEELDFIISQLGYEPNDELWIGLNDIKIQMYFEWSDGTPVTFTKWLRGEPSHENNRQEDCVVMKGKDGYWADRGCEWPLGYICKMKSRSQGPEIVEVEKGCRKGWKKHHFYCYMIGHTLSTFAEANQTCNNENAYLTTIEDRYEQAFLTSFVGLRPEKYFWTGLSDIQTKGTFQWTIEEEVRFTHWNSDMPGRKPGCVAMRTGIAGGLWDVLKCDEKAKFVCKHWAEGVTHPPKPTTTPEPKCPEDWGASSRTSLCFKLYAKGKHEKKTWFESRDFCRALGGDLASINNKEEQQTIWRLITASGSYHKLFWLGLTYGSPSEGFTWSDGSPVSYENWAYGEPNNYQNVEYCGELKGDPTMSWNDINCEHLNNWICQIQKGQTPKPEPTPAPQDNPPVTEDGWVIYKDYQYYFSKEKETMDNARAFCKRNFGDLVSIQSESEKKFLWKYVNRNDAQSAYFIGLLISLDKKFAWMDGSKVDYVSWATGEPNFANEDENCVTMYSNSGFWNDINCGYPNAFICQRHNSSINATTVMPTMPSVPSGCKEGWNFYSNKCFKIFGFMEEERKNWQEARKACIGFGGNLVSIQNEKEQAFLTYHMKDSTFSAWTGLNDVNSEHTFLWTDGRGVHYTNWGKGYPGGRRSSLSYEDADCVVIIGGASNEAGKWMDDTCDSKRGYICQTRSDPSLTNPPATIQTDGFVKYGKSSYSLMRQKFQWHEAETYCKLHNSLIASILDPYSNAFAWLQMETSNERVWIALNSNLTDNQYTWTDKWRVRYTNWAADEPKLKSACVYLDLDGYWKTAHCNESFYFLCKRSDEIPATEPPQLPGRCPESDHTAWIPFHGHCYYIESSYTRNWGQASLECLRMGSSLVSIESAAESSFLSYRVEPLKSKTNFWIGLFRNVEGTWLWINNSPVSFVNWNTGDPSGERNDCVALHASSGFWSNIHCSSYKGYICKRPKIIDAKPTHELLTTKADTRKMDPSKPSSNVAGVVIIVILLILTGAGLAAYFFYKKRRVHLPQEGAFENTLYFNSQSSPGTSDMKDLVGNIEQNEHSVI
# B2: MIG/CXCL9 (Homo sapiens) (protein)
# chain: TPVVRKGRCSCISTNQGTIHLQSLKDLKQFAPSPSCEKIEIIIATLKNGVQTCLNPDSADVKELIKKTEKQVSQKKKQKNGKKHQKKKVLKVRKSQRSRQKKTT
# B3: MPA (Maclura pomifera) (protein)
# chain: GVTFDDGAYTGIREINFEYNSETAIGGLRVTYDLNGMPFVAEDHKSFITGFKPVKISLEFPSEYIVEVSGYVGKVEGYTVIRSLTFKTNKQTYGPYGVTNGTPFSLPIENGLIVGFKGSIGYWLDYFSIYLSLNGPNGKSQSIIVGPWGDRVTN
# Experiments:
# Experiment in all cases: glycan array binding signal (z-score within array); higher = stronger binding
# Settings in all cases: glycan notation: IUPAC condensed, linker removed
# Fuc(a1-2)Gal(b1-3)GalNAc = target: Fuc(a1-2)Gal(b1-3)GalNAc
# Procedure, shortened: (§1)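 Glycan array data came from 3228 arrays in the Consortium for Functional Glycomics database, and only arrays with an available protein sequence were kept. Glycan names were put into IUPAC-condensed notation, and columns mapping to the same glycan were averaged. The binding signal is a within-array Z-score, averaged across arrays of one protein sequence run at different concentrations or buffers and across linkers. A negative Z-score can be read as non-binding.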
# [1] = target: Fuc(a1-2)Gal(b1-4)[Fuc(a1-3)]GlcNAc(b1-3)Gal(b1-4)[Fuc(a1-3)]GlcNAc
# Procedure, shortened: as §1
# Fuc(a1-2)GlcNAc = target: Fuc(a1-2)GlcNAc
# Procedure, shortened: as §1
# [2] = target: Fuc(a1-3)[Gal3S(b1-4)]GlcNAc
# Procedure, shortened: as §1
# [3] = target: Gal(b1-3)[Fuc(a1-4)]GlcNAc(b1-3)Gal(b1-4)[Fuc(a1-3)]GlcNAc
# Procedure, shortened: as §1
# [4] = target: Gal(b1-4)GlcNAc(b1-3)Gal(b1-4)[Fuc(a1-3)]GlcNAc(b1-3)Gal(b1-4)[Fuc(a1-3)]GlcNAc
# Procedure, shortened: as §1
# Gal3S(b1-4)Glc = target: Gal3S(b1-4)Glc
# Procedure, shortened: as §1
# Gal3S(b1-4)GlcNAc6S = target: Gal3S(b1-4)GlcNAc6S
# Procedure, shortened: as §1
# Gal3S6S(b1-4)GlcNAc6S = target: Gal3S6S(b1-4)GlcNAc6S
# Procedure, shortened: as §1
# [5] = target: GlcNAc(b1-2)Gal(b1-3)GalNAc
# Procedure, shortened: as §1
# Kdn(a2-3)Gal(b1-4)GlcNAc = target: Kdn(a2-3)Gal(b1-4)GlcNAc
# Procedure, shortened: as §1
# Man(a1-3)[Man(a1-6)]Man = target: Man(a1-3)[Man(a1-6)]Man
# Procedure, shortened: as §1
# [6] = target: Neu5Ac(a2-3)Gal(b1-3)GalNAc6S
# Procedure, shortened: as §1
# [7] = target: Neu5Ac(a2-3)Gal(b1-4)GlcNAc(b1-3)Gal(b1-4)GlcNAc
# Procedure, shortened: as §1
# [8] = target: Neu5Ac(a2-6)Gal(b1-4)GlcNAc(b1-2)Man(a1-3)[Neu5Ac(a2-6)Gal(b1-4)GlcNAc(b1-2)Man(a1-6)]Man(b1-4)GlcNAc(b1-4)GlcNAc
# Procedure, shortened: as §1
# [9] = target: Neu5Ac(a2-6)Gal(b1-4)GlcNAc6S
# Procedure, shortened: as §1
# [10] = target: Neu5Ac9Ac(a2-6)Gal(b1-4)GlcNAc
# Procedure, shortened: as §1
# [11] = target: Fuc(a1-2)Gal(b1-3)GalNAc(b1-4)[Neu5Ac(a2-3)]Gal(b1-4)Glc
# Procedure, shortened: as §1
# [12] = target: Fuc(a1-2)Gal(b1-4)[Fuc(a1-3)]GlcNAc
# Procedure, shortened: as §1
# [13] = target: Fuc(a1-2)Gal(b1-4)[Fuc(a1-3)]GlcNAc(b1-3)Gal(b1-4)[Fuc(a1-3)]GlcNAc(b1-3)Gal(b1-4)[Fuc(a1-3)]GlcNAc
# Procedure, shortened: as §1
# Fuc(b1-3)GlcNAc = target: Fuc(b1-3)GlcNAc
# Procedure, shortened: as §1
# Gal(a1-3)Gal = target: Gal(a1-3)Gal
# Procedure, shortened: as §1
# Gal(b1-4)Glc6S = target: Gal(b1-4)Glc6S
# Procedure, shortened: as §1
# Gal3S6S(b1-4)GlcNAc = target: Gal3S6S(b1-4)GlcNAc
# Procedure, shortened: as §1
# Gal6S(b1-4)Glc6S = target: Gal6S(b1-4)Glc6S
# Procedure, shortened: as §1
# GalNAc(a1-3)GalNAc = target: GalNAc(a1-3)GalNAc
# Procedure, shortened: as §1
# GalNAc(b1-4)GlcNAc = target: GalNAc(b1-4)GlcNAc
# Procedure, shortened: as §1
# [14] = target: Neu5Ac(a2-3)Gal(b1-3)GlcNAc
# Procedure, shortened: as §1
# Neu5Ac(a2-3)GalNAc = target: Neu5Ac(a2-3)GalNAc
# Procedure, shortened: as §1
# [15] = target: Neu5Gc(a2-3)Gal(b1-4)[Fuc(a1-3)]GlcNAc
# Procedure, shortened: as §1
# Fuc(a1-4)GlcNAc = target: Fuc(a1-4)GlcNAc
# Procedure, shortened: as §1
# [16] = target: Gal(a1-3)[Gal(a1-4)]Gal(b1-4)GlcNAc
# Procedure, shortened: as §1
# [17] = target: Gal(b1-3)GalNAc(b1-3)Gal(a1-4)Gal(b1-4)Glc
# Procedure, shortened: as §1
# [18] = target: Gal(b1-4)GalNAc(b1-3)[Fuc(a1-2)]Gal(b1-4)GlcNAc
# Procedure, shortened: as §1
# [19] = target: Gal(b1-4)GlcNAc(b1-3)GalNAc
# Procedure, shortened: as §1
# [20] = target: Gal(b1-4)GlcNAc(b1-6)GalNAc
# Procedure, shortened: as §1
# GalNAc(b1-3)GalNAc = target: GalNAc(b1-3)GalNAc
# Procedure, shortened: as §1
# [21] = target: GlcNAc(b1-3)Gal(b1-3)GalNAc
# Procedure, shortened: as §1
# GlcNAc(b1-3)GalNAc = target: GlcNAc(b1-3)GalNAc
# Procedure, shortened: as §1
# [22] = target: GlcNAc(b1-6)Gal(b1-4)GlcNAc
# Procedure, shortened: as §1
# [23] = target: Man(a1-2)Man(a1-3)[Man(a1-6)]Man(a1-6)[Man(a1-2)Man(a1-3)]Man(b1-4)GlcNAc(b1-4)GlcNAc
# Procedure, shortened: as §1
# Man(b1-4)GlcNAc = target: Man(b1-4)GlcNAc
# Procedure, shortened: as §1
# [24] = target: Neu5Ac(a2-8)Neu5Ac(a2-8)Neu5Ac
# Procedure, shortened: as §1
binder,measurement,setting,value
B1,glycan array binding signal (z-score),Fuc(a1-2)Gal(b1-3)GalNAc,-0.435
same,glycan array binding signal (z-score),[1],-0.234
same,glycan array binding signal (z-score),Fuc(a1-2)GlcNAc,-0.407
same,glycan array binding signal (z-score),[2],2.96
same,glycan array binding signal (z-score),[3],-0.37
same,glycan array binding signal (z-score),[4],0.283
same,glycan array binding signal (z-score),Gal3S(b1-4)Glc,3.67
same,glycan array binding signal (z-score),Gal3S(b1-4)GlcNAc6S,3.5
same,glycan array binding signal (z-score),Gal3S6S(b1-4)GlcNAc6S,3.58
same,glycan array binding signal (z-score),[5],-0.453
same,glycan array binding signal (z-score),Kdn(a2-3)Gal(b1-4)GlcNAc,0.013
same,glycan array binding signal (z-score),Man(a1-3)[Man(a1-6)]Man,3.57
same,glycan array binding signal (z-score),[6],-0.344
same,glycan array binding signal (z-score),[7],-0.439
same,glycan array binding signal (z-score),[8],-0.418
same,glycan array binding signal (z-score),[9],-0.155
same,glycan array binding signal (z-score),[10],-0.397
B2,glycan array binding signal (z-score),Fuc(a1-2)Gal(b1-3)GalNAc,-0.29
same,glycan array binding signal (z-score),[11],-0.193
same,glycan array binding signal (z-score),[12],-0.26
same,glycan array binding signal (z-score),[1],-0.383
same,glycan array binding signal (z-score),[13],-0.37
same,glycan array binding signal (z-score),Fuc(b1-3)GlcNAc,-0.209
same,glycan array binding signal (z-score),Gal(a1-3)Gal,-0.114
same,glycan array binding signal (z-score),Gal(b1-4)Glc6S,0.015
same,glycan array binding signal (z-score),Gal3S(b1-4)GlcNAc6S,2.28
same,glycan array binding signal (z-score),Gal3S6S(b1-4)GlcNAc,2.35
same,glycan array binding signal (z-score),Gal3S6S(b1-4)GlcNAc6S,5.28
same,glycan array binding signal (z-score),Gal6S(b1-4)Glc6S,2.35
same,glycan array binding signal (z-score),GalNAc(a1-3)GalNAc,0.274
same,glycan array binding signal (z-score),GalNAc(b1-4)GlcNAc,-0.358
same,glycan array binding signal (z-score),[14],-0.037
same,glycan array binding signal (z-score),Neu5Ac(a2-3)GalNAc,-0.254
same,glycan array binding signal (z-score),[15],-0.288
B3,glycan array binding signal (z-score),Fuc(a1-2)Gal(b1-3)GalNAc,2.25
same,glycan array binding signal (z-score),Fuc(a1-4)GlcNAc,-0.223
same,glycan array binding signal (z-score),[16],-0.16
same,glycan array binding signal (z-score),[17],-0.24
same,glycan array binding signal (z-score),[18],-0.249
same,glycan array binding signal (z-score),[19],5.97
same,glycan array binding signal (z-score),[20],-0.161
same,glycan array binding signal (z-score),Gal3S6S(b1-4)GlcNAc,-0.233
same,glycan array binding signal (z-score),GalNAc(b1-3)GalNAc,6.31
same,glycan array binding signal (z-score),[5],5.63
same,glycan array binding signal (z-score),[21],3.46
same,glycan array binding signal (z-score),GlcNAc(b1-3)GalNAc,6.85
same,glycan array binding signal (z-score),[22],-0.229
same,glycan array binding signal (z-score),[23],-0.244
same,glycan array binding signal (z-score),Man(b1-4)GlcNAc,-0.24
same,glycan array binding signal (z-score),[24],-0.244
